VDR inh: Inhibitors of the vitamin D receptor (VDR): qHTS | Potency, µM, for inactives: max response, negative = inhibition, usual class: inhibitors | Vitamin D3 receptor (Homo sapiens), P11473 | VDR-SRC2-3 peptide fluorescence polarization, 2 h | 0.93% of 400,000 active; note: potency is the fitted concentration of half-maximal effect; % is set by controls: 0 for no effect and ±100 for the full control effect
Target sequence (P11473 whole entry, looked up): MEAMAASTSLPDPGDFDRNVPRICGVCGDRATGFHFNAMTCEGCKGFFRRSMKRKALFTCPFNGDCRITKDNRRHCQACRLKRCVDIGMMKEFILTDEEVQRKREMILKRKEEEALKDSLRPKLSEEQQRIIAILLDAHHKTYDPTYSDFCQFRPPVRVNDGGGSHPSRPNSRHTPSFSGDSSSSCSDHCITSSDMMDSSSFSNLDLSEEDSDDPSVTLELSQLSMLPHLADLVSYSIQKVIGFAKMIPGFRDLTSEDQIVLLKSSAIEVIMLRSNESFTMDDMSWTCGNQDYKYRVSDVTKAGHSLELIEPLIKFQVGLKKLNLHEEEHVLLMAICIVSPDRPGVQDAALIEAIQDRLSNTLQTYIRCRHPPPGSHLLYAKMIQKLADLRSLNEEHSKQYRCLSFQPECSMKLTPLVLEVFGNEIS
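Inhibition of the VDR/SRC2-3 peptide interaction is quantified by fluorescence polarization. Compounds (23 nl, pintool) incubate with the reagents for 2 hours at ambient room temperature.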
FEN1 inhibitor: qHTS Assay for the Inhibitors of Human Flap endonuclease 1 (FEN1) | P39748 | Recombinant FEN1 flap cleavage, fluorescence, 15 min | 0.35% of 390,000 active | Potency, µM (doses to about 114 µM), for the others: top-dose activity change, negative = inhibition, most hits filed as inhibitors; note: potency is the fitted concentration of half-maximal effect; % is set by controls: 0 for no effect and ±100 for the full control effect; nearly all actives have a fitted effect of over 65% in size
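FEN1 at 10 nM preincubated with compounds 15 min at room temperature, then flap DNA substrate added at 50 nM final. Signal read at 0 and 15 min; concentration-response fitted with four-parameter Hill equation.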
WRN inhibitor: qHTS for Inhibitors of WRN Helicase; Bifunctional 3'-5' exonuclease/ATP-dependent helicase WRN (Homo sapiens), Q14191; WRN helicase unwinding, fluorescent forked duplex, kinetic; Potency, µM (highest dose often 114 µM), for inactives: top-dose activity change, negative = inhibition, usual class: inhibitors; 0.46% of 360,000 active; note: potency is the fitted concentration of half-maximal effect; % is set by controls: 0 for no effect and ±100 for the full control effect; nearly all actives have a fitted effect of over 55% in size
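Kinetic fluorescence helicase assay: unwinding of a quenched forked DNA duplex (100 nM final) with 2 mM ATP final raises red fluorescence (525/598 nm). Compounds sat 15 min at room temperature with 20 nM WRN beforehand.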
PI5P4Ka inh: qHTS for Inhibitors of phosphatidylinositol 5-phosphate 4-kinase (PI5P4K) | Phosphatidylinositol 5-phosphate 4-kinase type-2 alpha (Homo sapiens), P48426 | PI5P4Kalpha enzyme, ADP-Glo luminescence, 60 min; active compounds read low | max response, % | 1.2% of 330,000 active | AID 652105, 2013; active = max response of -50% or lower; inconclusive = between -30% and -50%; inactive = -30% or higher; note: value at the top dose of about 77 µM; % is set by controls: 0 for no effect and ±100 for the full control effect
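Single end-point luminescence (ADP-Glo) quantified ADP from PI5P4Kalpha turnover; ATP 5 microM final, 1 h at RT, 0.1% CHAPS and 0.28 mM EGTA in HEPES pH 7.4.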
TCR activator: Activators of T cell receptors: qHTS campaign. Potency, µM (titrated, usually from 9.22 µM), for inactives: at the highest dose activation of IL-2 secretion, usual class: activators. primary human leukocytes, anti-CD3, IL-2 HTRF, 48 h. 330,000 tested, under 10 active. AID 504894, 2011; note: % of control where 0% means no effect
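Primary human leukocytes incubated 48 hr with anti-CD3 beads plus compound, without co-stimulation. Secreted IL-2 measured by HTRF (europium cryptate/d2 anti-IL-2 pair, 320 nm excitation, 665 nm emission).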
PLK1 PBD block: qHTS for Inhibitors of PLK1-PDB (polo-like kinase 1 - polo-box domain): Primary Screen | Plk1 PBD binding of FITC phosphopeptide, fluorescence polarization | 2.8% of 360,000 active | Potency, µM, without a hit: max response, negative = inhibition, hits mostly inhibitors | Serine/threonine-protein kinase PLK1 (Homo sapiens), P53350; note: potency is the fitted concentration of half-maximal effect; series mostly up to about 57 µM; % is set by controls: 0 for no effect and ±100 for the full control effect; nearly all actives have a fitted effect of over 65% in size
ADP-Glo interf: qHTS for Inhibitors of PI5P4K: ADP-Glo counter assay; Potency, µM (top dose mostly 76.9 µM), without a hit: at the highest dose activity change, negative = inhibition, hits mostly inhibitors; ADP-Glo detection counter-screen, luciferase luminescence, no enzyme; shares compounds with PI5P4Ka inh; 1,100 tested, under 10 active; AID 743285, 2014
* hit, by the source's call; ? = inconclusive; · = no result shown; [ ] = dose if it differs, or a comment. Shown are actives, neighbours in structure and some others; about 3.7% of the full set was active somewhere. Unless noted, calls come from the whole dose curve; as a rule, active = well fitted curve in the direction sought with a large enough effect; inconclusive = small, poorly fitted or top-dose-only effect, or another doubt; inactive = no such curve, though single readings can be large; an effect the other way counts as inactive or inconclusive.

SMILES	VDR inh	FEN1 inhibitor	WRN inhibitor	PI5P4Ka inh	TCR activator	PLK1 PBD block	ADP-Glo interf
CCCSc1ncc(Cl)c(C(=O)Nc2c(C(=O)c3ccc(F)cc3)oc3ccccc23)n1	-6%	-6%	·	·	·	·	·
Cn1cccc1/C=N/NC(=O)c1cc2ccccc2cc1O	-16%	-7%	-29%	-21	-3%	-1%	·
COc1ccc(-c2c3c(=O)n(C)c(=O)n(C)c3cn2-c2cccc(N)c2)cc1	4%	-19%	·	·	·	·	·
CC(=O)c1ccc(-n2nnnc2SCC(=O)NC2CCCCC2)cc1	-8%	1%	-4%	-2	-1%	?	·
CCOC(=O)C1=C(CN2CCN(c3cccc(OC)c3)CC2)NC(=O)NC1c1ccc(OC)cc1 (stereo unspecified)	-2%	3%	·	·	·	·	·
Cc1cc(NC(=O)CSc2nc3cc(Cl)ccc3o2)no1	-14%	5%	-7%	-1	1%	3%	·
CN1C(=O)C(=O)/C(=C(/O)c2ccccc2)C1c1ccc(Br)cc1 (stereo unspecified)	-7%	-3%	10%	0	-5%	-5%	·
O=C(c1ccco1)N1CCN(C(=O)c2ccc(-c3ccc([N+](=O)[O-])cc3)o2)CC1	-27%	79µM*	?	-74*	4%	-21%	3%
Nc1c(C(=O)O)cnc2c(-c3ccc(Cl)cc3)cnn12	-1%	-17%	?	-84*	-15%	?	-1%
COCCNc1nc(NCC2CCCCC2)c2sc(-c3ccccc3)cc2n1	·	·	-5%	·	·	-6%	-2%
CCc1cccc(NC(=O)CCS(=O)(=O)c2ccc(C)cc2)c1	6%	-3%	·	·	·	·	·
Cc1oc2ncn(CC(C)C)c(=O)c2c1C(=O)NCCCN1CCCCC1	3%	-5%	·	·	·	·	·
CC1CCCCN1C(=O)Cn1cnc2cc([N+](=O)[O-])ccc2c1=O (stereo unspecified)	?	-6%	?	-69*	-3%	9.5µM*	-3%
Cc1ccc(Cl)cc1NC(=O)c1sc2nc(-c3ccccc3)cn2c1C	6%	-5%	·	·	·	·	·
Cc1ccc(-n2[nH]c(C)c(C=Nc3ccc(S(=O)(=O)Nc4nc(C)cc(C)n4)cc3)c2=O)c(C)c1	-26%	9%	-4%	2	-5%[46.1 µM]	-2%	·
Oc1ccc(NCc2ccc(OCc3ccccc3Cl)cc2)cc1	?	-18%	·	·	·	·	·
Cc1ccc(CNC(=O)c2ccc(-n3cccc3)cc2)cc1	-4%	?	40µM*	-90*	3%	?	4%
CC1CCc2nc3ncn(Cc4cccc(F)c4)c(=O)c3cc2C1 (stereo unspecified)	15%	-5%	·	·	·	·	·
CN(Cc1ccccc1)c1ccc(C=O)cc1	·	-8%	·	·	·	·	·
COc1ccccc1-n1ccnc1SCC(=O)NCC1CCCO1 (stereo unspecified)	13%	2%	20%	-2	-7%	2%	·
CC(C)(C)c1ccc2c(c1)OC(C(=O)N/N=C\c1ccccn1)CO2 (stereo unspecified)	-14%	-9%	-11%	9	11%[46.1 µM]	-8%	·
CCOC(=O)CSc1ccc2nnc(-c3cccs3)n2n1	0%	-8%	-15%	-51*	-8%[46.1 µM]	-28%	-7%
O=C(CSc1nc2[nH]c(=O)cc(O)c2s1)Nc1ccc(Cl)c(C(F)(F)F)c1	4%	11%	-5%	-54*	-2%	-16%	2%
COc1ccccc1Cc1c(-c2ccco2)nc2cc(C)c(Br)c(C)n12	·	·	-21%	-64*	·	?	-1%
Nc1nonc1-n1nnc(C(=O)N/N=C/c2cccc(F)c2)c1CN1CCCC1	-11%	16%	-6%	-1	10%	-10%	·
SMILES	VDR inh	FEN1 inhibitor	WRN inhibitor	PI5P4Ka inh	TCR activator	PLK1 PBD block	ADP-Glo interf
CCCCCc1ccc(-c2ccc(Br)cc2)nc1	-23%	9%	·	·	·	·	·
CCn1cc2nc(SCC(=O)Nc3ccc(C)cc3C)n(Cc3ccc(C)cc3)c(=O)c2n1	9%	-7%	·	·	·	·	·
Cc1c(Cl)cccc1NC(=O)CN1C(=O)COc2ccc(S(=O)(=O)N3CCOCC3)cc21	4%	0%	·	·	·	·	·
Cc1ccccc1OCC(=O)NCC(=O)OCC(=O)c1ccc(-c2ccccc2)cc1	-19%	16%	·	·	·	·	·
COc1ccc(/C=C/c2ccc3c(Br)ccc(O)c3n2)cc1	-10%	-5%	5%	0	-2%	-14%	·
CCN1/C(=C\C=C2\C(=O)N(C)C(=S)N2C)Sc2ccccc21	-6%	0%	-6%[57.1 µM]	6	-1%	-17%	·
Cc1ccc(CSCC(=O)N2CCOCC2)cc1	-19%	3%	?	-52*	-6%	3µM*	-2%
Nc1nc(Nc2ccc(Cl)cc2)nc(NCc2ccco2)c1[N+](=O)[O-]	-3%	-2%	?	-54*	-6%	3%	-2%
CCn1c(=O)[nH]c(=O)c2c(N)c(C(=O)c3cc(F)ccc3F)sc21	-30%	-2%	-8%	-64*	1%	-12%	-8%
CN(CC(=O)Nc1c(Cl)cccc1Cl)C(=O)c1cccc(-n2cccc2)c1	-3%	-11%	50µM*	-78*	5%	?	1%
COC(=O)Nc1ccc(OCc2ccccc2)cc1	15%	8%	3%	·	-9%	-8%	·
CC1CCN(S(=O)(=O)c2cc(C(=O)NCc3ccccc3)n(C)c2)CC1	19%	10%	·	·	·	·	·
CCOc1cccc(NC(=O)CSc2sc3c(O)cc(=O)[nH]c3c2C#N)c1	-16%	-14%	-36%	-60*	3%	-25%	1%
COc1ccc(C(NC(C)=O)c2cc(Cl)c3cccnc3c2O)cc1 (stereo unspecified)	20%	?	3%	-1	-6%	1%	·
